# Source: PubChem (National Center for Advancing Translational Sciences (NCATS))
# Only some compounds are listed: those with a hit (about 19% of all), similar ones and a draw of the others.
# IL-1B inflam inh = qHTS for Inhibitors of Inflammasome Signaling: IL-1-beta AlphaLISA Primary Screen; activity change, % at 57.5 µM; hit rate 4.7% among 360,000; THP-1 LPS/ATP IL-1B secretion, AlphaLISA, 16 h; stronger effect = lower value; AID 743279, 2014; in the data active = activity change below about -50%; inconclusive = mostly about -30% to -49%
#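 THP-1 cells pretreated 1 hr with compounds (up to 57.5 uM final), then stimulated with LPS (250 ng/mL final) plus ATP (1.25 mM final); secreted IL-1B measured by AlphaLISA after 16 hr, decreased signal indicating inhibition.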
# DT40 TDP1 CPT = qHTS for Inhibitors of human tyrosyl-DNA phosphodiesterase 1 (TDP1): qHTS in cells in presence of CPT. chicken DT40 Tdp1-/-;hTDP1 cells + 20 nM CPT, ATP luminescence, 48 h. Potency, µM (titrated, usually from 46.2 µM), for inactives: top-dose activity change, negative = growth inhibition, hits mostly inhibitors. hit rate 12% among 420,000; also: potency is read from the fitted curve at half-maximal effect; nearly all actives have a fitted effect of over 55% in size
#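 Chicken DT40 Tdp1-/- cells stably complemented with human TDP1 were seeded at 400 cells/well in medium containing 20 nM camptothecin, exposed to pin-transferred compounds, and grown at 37 °C for at least 48 hr. Viability was read as ATP luminescence.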
# TDP1 cell noCPT = qHTS for Inhibitors of human tyrosyl-DNA phosphodiesterase 1 (TDP1): qHTS in cells in absence of CPT. hit rate 15% among 420,000. DT40 Tdp1-/- hTDP1 cells, no CPT, ATP luminescence, 48 h. AID 686978, 2013. Potency, µM (top dose mostly 46.2 µM), without a hit: top-dose activity change, negative = growth inhibition, most hits filed as inhibitors; also: potency is read from the fitted curve at half-maximal effect; nearly all actives have a fitted effect of over 55% in size
#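 Camptothecin absent (DMSO only). Human TDP1-complemented DT40 knockout cells, 400 cells/well, 37 °C for minimum 48 hr; ATP measured via CellTiter-Glo, 30 min dark incubation, luminescence.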
# Giardia killer = Small Molecules that selectively kill Giardia lamblia: qHTS; Giardia lamblia trophozoite viability; activity change, % at 7.66 µM, hits read low; hit rate 0.15% among 340,000; in the data active = activity change below about -80%; inconclusive = between about -30% and that limit;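 also: parasites exposed to compound for two days anaerobically before the ATP read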
#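 Anaerobic 48 hrs incubation at 37 deg C of 100 trophozoites/well with test compounds; ATPLite 1-Step luminescence, 15-30 min RT, reports cellular ATP as viability.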
# TDP1 block = qHTS Assay for Inhibitors of Tyrosyl-DNA Phosphodiesterase (TDP1); Potency, µM (doses to about 130 µM), for inactives: at the top dose activity change, negative = inhibition, hits mostly inhibitors; recombinant TDP1, AlphaScreen DNA substrate cleavage; hit rate 0.28% among 350,000; also: potency is read from the fitted curve at half-maximal effect; nearly all actives have a fitted effect of over 40% in size
# Target sequence (Q9NUW8 whole entry, looked up): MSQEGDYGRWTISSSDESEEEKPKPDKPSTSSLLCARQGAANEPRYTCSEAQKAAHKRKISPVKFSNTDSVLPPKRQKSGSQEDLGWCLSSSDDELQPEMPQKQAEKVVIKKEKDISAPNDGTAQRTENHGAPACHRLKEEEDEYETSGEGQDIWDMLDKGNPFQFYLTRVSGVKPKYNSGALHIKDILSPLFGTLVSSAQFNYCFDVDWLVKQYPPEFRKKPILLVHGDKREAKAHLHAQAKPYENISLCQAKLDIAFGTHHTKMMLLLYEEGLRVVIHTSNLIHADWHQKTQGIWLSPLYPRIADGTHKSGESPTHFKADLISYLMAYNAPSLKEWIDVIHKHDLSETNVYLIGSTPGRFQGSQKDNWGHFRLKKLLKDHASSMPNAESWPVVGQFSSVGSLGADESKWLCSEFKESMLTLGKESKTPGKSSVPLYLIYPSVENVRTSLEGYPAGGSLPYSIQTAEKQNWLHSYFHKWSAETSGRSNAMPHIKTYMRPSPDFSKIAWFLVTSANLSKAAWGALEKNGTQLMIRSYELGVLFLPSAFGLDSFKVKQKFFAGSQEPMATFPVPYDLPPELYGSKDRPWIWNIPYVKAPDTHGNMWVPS
#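 E. coli-derived human Tdp1, 1 nM final. Cpd preinc 15 min RT; substrate 15 nM final, 5 min RT; AS bead mix 10 ug/ml final, 10 min RT. Signal loss = tyrosine-FITC cleavage. No-enzyme wells = max signal.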
# ELG1 repair inh = qHTS screen for small molecules that inhibit ELG1-dependent DNA repair in human embryonic kidney (HEK293T) cells expressing luciferase-tagged ELG1 | HEK293T ELG1-luciferase reporter, luminescence, 16 h; DNA damage induced by 5-fluorouridine | Potency, µM (highest dose often 46.1 µM), without a hit: top-dose activity change, negative = inhibition, actives largely listed as inhibitors | hit rate 2.3% among 330,000; also: potency is read from the fitted curve at half-maximal effect; nearly all actives have a fitted effect of over 55% in size
#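 Reporter activity after DNA damage by 5-fluorouridine is monitored. Compound-treated cells incubate 16 hr at 37 °C, then ONE-Glo is added for 30 min before luminescence reading.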
# Numbers without * were called inactive; ? = inconclusive; / = no result shown; [ ] = another dose, or the depositor's remark. Unless noted, calls follow the shape of the dose curve; as a rule, active = well fitted curve in the direction sought with a large enough effect; inconclusive = small, poorly fitted or top-dose-only effect, or another doubt; inactive = no such curve, though single readings can be large; an effect the other way counts as inactive or inconclusive. % is scaled to controls: 0 for no effect and ±100 for the full control effect.
SMILES,IL-1B inflam inh,DT40 TDP1 CPT,TDP1 cell noCPT,Giardia killer,TDP1 block,ELG1 repair inh
Cc1ccc(CNC(=O)CCS(=O)(=O)c2ccc(Br)cc2)cc1,46,-6%,-6%,-6,11µM*,0%
O=c1c(-c2ccc3c(c2)OCCO3)coc2c(CN3CCOCC3)c(O)ccc12,-8,-22%,?,10,6%,?
COc1ccc(CCNC(=O)Nc2ccc3c(c2)c(=O)n(C)n3Cc2ccc(Cl)cc2)cc1OC,-16,8.2µM*,?,/,/,/
O=C(Cn1nc(C(=O)O)c2ccccc2c1=O)Nc1cc(C(F)(F)F)ccc1-n1cncn1,0,7%,10%,-9,-2%,0%
COc1ccc(CN2CC(=O)N(c3cccc(Cl)c3)C2=S)cc1OC,-8,-77%,15µM*,-14,/,?
C[n+]1cccc(Br)c1,/,4%,-18%,/,/,/
Cc1ccc(S(=O)(=O)N(CC(=O)NCCSCc2ccco2)c2ccc(F)cc2)cc1,/,/,/,/,3%,2%
CCCCCC(=O)N1C[C@H](n2cc(C3CC3)nn2)[C@@H](O)C[C@@H]1c1ccc(Cl)cc1,-8,?,13µM*,/,/,/
Cc1nc(-c2ccccc2)sc1-c1ccc(SCC(=O)NCc2ccc(F)cc2)nn1,/,-10%,-4%,/,8%,/
O=C(c1cc(-c2ccccn2)nc2ccccc12)N1CCN(c2ncccn2)CC1,4,-26%,?,-23,-8%,-10%
Cc1ccc(S(=O)(=O)N(C)CC(=O)N(C)CCOc2ccccc2)cc1,-6,?,?,/,/,/
Cc1nnc(NC(=O)CSc2nc(C(C)C)nc3ccccc23)s1,8,6.5µM*,7.1µM*,8,-6%,?
Cc1cc(C)nc(/N=C(\N)Nc2cccc(OCc3ccccc3)c2)n1,-68*,16µM*,12µM*,32,/,21µM*
CC(C)(C)c1ccc(/C=C(\c2nc3ccccc3[nH]2)S(=O)(=O)c2ccccc2)cc1,-96*,23µM*,?,4,/,/
C/C(Cn1nnc([N+](=O)[O-])n1)=N\NC(=O)c1ccc(O)cc1,41,15µM*,13µM*,?,3%,?
C=CCC[C@@H](Cc1ccc(F)cc1)C(=O)OC[C@@H](NC(=O)[C@H](CC=C)CC(=O)N(CCO)Cc1ccccc1)c1ccccc1,-60*,?,?,-9,1%,?
CC(=O)c1ccc(N2CCN(C(=O)C3CCN(S(=O)(=O)c4ccc5c(c4)CC(C)N5C(C)=O)CC3)CC2)cc1 (configuration not stated),-8,18µM*,?,-6,3%,-6%
COc1cc(Cl)c(NS(=O)(=O)c2ccc3c(c2)CC(C)N3C(=O)C2CCC2)c(OC)c1 (configuration not stated),/,6.5µM*,5.8µM*,/,9%,/
CCCn1c(SCC(=O)N2CCc3ccccc3C2)nc2c1c(=O)n(C)c(=O)n2C,22,?,?,8,3%,-18%
CCOC(=O)CNC(=O)CSc1nnc(NC(=O)c2ccc(C)cc2)s1,27,18%,-4%,-87*,1%,?
CCc1ccccc1N1C(=O)N(Cc2cc(=O)n3ccccc3n2)c2ccccc2S1(=O)=O,/,23µM*,18µM*,/,-2%,/
O=C(CCCn1c(=O)c2ccccc2n(CC(=O)Nc2ccc(F)cc2F)c1=O)NCc1ccccc1Cl,/,16µM*,?,/,5%,/
CC(C)NC(=S)NNc1nc2ccccc2s1,3,1.5µM*,2.9µM*,4,10%,0%
COc1ccccc1CNC(=O)Nc1nc(C(N)C(C)C)cs1 (configuration not stated),-51*,?,?,/,/,/
CCOC(=O)N1CCC(NC(=O)c2cc3c(=O)[nH]c4ccccc4c3n2C)CC1,-17,-2%,-27%,-29,5%,-10%
SMILES,IL-1B inflam inh,DT40 TDP1 CPT,TDP1 cell noCPT,Giardia killer,TDP1 block,ELG1 repair inh
Cc1nc2nc(N)nc(OCc3ccccc3)c2nc1C,7,4%,-21%,22,/,/
Cc1cc(C[n+]2cc(Cl)ccc2N)c2ncccc2c1,-76*,-29%,?,1,-2%,?
CCOC(=O)C1(C)CCN1C(=O)c1ccc(C(F)(F)F)cc1 (configuration not stated),8,-15%,-26%,/,/,/
CN(C)c1ccc(C(CNS(=O)(=O)c2ccc(Cl)cc2)N2CCOCC2)cc1 (configuration not stated),/,-17%,?,/,4%,/
COc1ccc(-c2[nH]ncc2/C=C(\C#N)C(=O)NC2CC2)cc1,-21,?,?,-1,7%,18µM*
CC(=O)N1N=C(c2cccs2)CC1c1cc2cc(C)ccc2nc1Cl (configuration not stated),5,-2%,7%,-4,/,3%
Cc1cccc(CNC(=O)c2oc3c(c2C)-c2nn(Cc4cccc(Cl)c4)cc2CC3)c1,/,?,29µM*,/,3%,/
CN(C)C1=NCCN1CCCC1CCCC1,23,?,12µM*,4,-5%,1%
Cc1ccc(NC(=O)COC(=O)c2ccccc2Nc2ccccc2)cc1,0,5%,-12%,5,-4%,5%
O=C(O)c1ccc(N=Nc2c(-c3ccccc3)[nH]oc2=O)cc1,24,1%,-14%,5,/,?
CC(/C=N/n1c(-c2ccc(Cl)cc2)n[nH]c1=S)=C\c1ccco1,3,?,?,-16,5%,0%
Cc1ccccc1NC(=O)c1c(C)oc2ccc(O)c(CN3CCOCC3)c12,/,21µM*,23µM*,/,-6%,/
CC(=O)Nc1cccc(C(=O)OC(C)C(=O)N2CCc3ccccc32)c1 (configuration not stated),-2,29µM*,4.1µM*,23,/,3%
O=C(c1cc(-c2ccccc2)nn1-c1ccccc1)N1CCN(S(=O)(=O)c2c(F)cccc2F)CC1,-9,13µM*,?,-2,2%,?
